Results filed as inconclusive are left out. Calls of active or inactive are those of the source. Calls come from the whole dose curve.
Target: Thyroid hormone receptor beta (Homo sapiens) (UniProt P10828)
Assay: qHTS assay for small molecule agonists of thyroid hormone receptor beta signaling (AID 588545)
Conditions: TR-UAS-bla GripTite HEK 293, beta-lactamase ratio, agonist mode, 18 h, percent of T3 response, DMSO as zero; series mostly up to 76.7 µM
Source text: NIH Chemical Genomics Center [NCGC]
U.S. Environmental Protection Agency [EPA]
National Institutes of Environmental Health Sciences [NIEHS]
National Toxicology Program [NTP]
Thyroid hormone receptor (TR) belongs to nuclear hormone receptor superfamily. There are two subtypes for TR: TR-alpha and TR-beta. TR-beta plays a major role in regulating plasma cholesterol levels and it mediates the biological activities of thyroid hormone. Screening environmental chemicals on TR-beta signaling will provide important information for the mechanism of compound action.
NCGC Assay Protocol Summary
Using a beta-lactamase reporter-gene under control of the TR response element, a cell-based assay [GeneBLAzer TR-UAS-bla-GripTite assay developed by Invitrogen] was used to measure TR-beta signaling in agonist mode. TR-UAS-bla-GripTite HEK 293 cells were used with assay medium containing 2% charcoal/dextran FBS, 0.1 mM NEAA and 1 mM sodium pyruvate. The assay was performed in clear bottom black Greiner 1536-well plates. T3 was used as a positive control in the screen. Library compounds were measured for their ability to stimulate the reporter gene activity. Compounds were screened in a titration series in 1536-well format. The fluorescence intensity (405 nm excitation, 460/530 nm emission) was measured using an EnVision plate reader. Data was normalized relative to T3 control (10 nM, 100%), and DMSO only wells (basal, 0%). Concentration-response titration points for each compound were fitted to the Hill equation yielding concentrations of half-maximal stimulation (EC50) and maximal response (efficacy) values.
qHTS protocol for TR-beta beta-lactamase assay in agonist mode
[Step] [Parameter] [Value] [Description]
1. Reagent; 6 uL; 2500 cells/well
2. Incubation; 37 C for 4 hrs
- Dose response; start 3.8 uM, 1:3 dilutions, duplicates in first column
- Two columns of each 10 and 0.4 nM (finals) concentrations.
5. Incubation; 37 C for 18 hrs
6. Detection reagent; 1 uL of CCF4-dye
7. Incubation; RT for 2 hrs
8. Detection; Fluorescence; Envision plate reader

Chain of Thyroid hormone receptor beta (Homo sapiens) (P10828 whole entry, looked up): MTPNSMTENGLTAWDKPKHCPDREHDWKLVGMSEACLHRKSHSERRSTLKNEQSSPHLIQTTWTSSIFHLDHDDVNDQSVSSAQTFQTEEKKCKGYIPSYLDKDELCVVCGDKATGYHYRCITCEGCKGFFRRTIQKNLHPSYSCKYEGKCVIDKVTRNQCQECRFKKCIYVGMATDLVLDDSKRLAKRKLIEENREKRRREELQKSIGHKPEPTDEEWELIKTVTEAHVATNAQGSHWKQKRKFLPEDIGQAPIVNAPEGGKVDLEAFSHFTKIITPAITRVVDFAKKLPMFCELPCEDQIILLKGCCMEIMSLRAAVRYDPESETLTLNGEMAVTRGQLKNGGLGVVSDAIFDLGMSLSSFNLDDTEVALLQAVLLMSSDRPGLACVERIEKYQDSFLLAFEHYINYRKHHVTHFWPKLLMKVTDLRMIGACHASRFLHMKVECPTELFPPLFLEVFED

Compound | outcome
CCCCCCCCCC(CC)c1ccc(S(=O)(=O)O)cc1 (stereo not given) | inactive
OCCCBr | inactive
O=C(O)COc1ccccc1 | inactive
COc1nn(CSP(=S)(OC)OC)c(=O)s1 | inactive
COCCOCCO | inactive
O=[N+]([O-])c1c(Cl)c(Cl)cc(Cl)c1Cl | inactive
ClC1=C(Cl)[C@]2(Cl)[C@@H]3[C@@H]4C[C@@H]([C@H]5O[C@@H]45)[C@@H]3[C@@]1(Cl)C2(Cl)Cl | inactive
O=S(=O)(O)C(F)(F)C(F)(F)C(F)(F)C(F)(F)C(F)(F)C(F)(F)C(F)(F)C(F)(F)F | inactive
Nc1ccc([N+](=O)[O-])cc1 | inactive
CN(C)[C@@H]1C(=O)C(C(N)=O)=C(O)[C@@]2(O)C(=O)C3=C(O)c4c(O)cccc4[C@@](C)(O)[C@H]3[C@H](O)[C@@H]12 | inactive
CC(C)Oc1cccc(NC(=O)c2ccccc2C(F)(F)F)c1 | inactive
O=S(=O)(O)C(F)(F)C(F)(F)C(F)(F)C(F)(F)F | inactive
CS(=O)(=O)c1ccc(C(=O)C2C(=O)CCCC2=O)c([N+](=O)[O-])c1 | inactive
COC(C)(C)CCCC(C)C/C=C/C(C)=C/C(=O)OC(C)C (stereo not given) | inactive
CCCCCCCCc1ccc(O)cc1 | inactive
O=C(O)C(Cl)Cl | inactive
COc1ccc(C(c2ccc(OC)cc2)C(Cl)(Cl)Cl)cc1 | inactive
Cc1cc(O)ccc1Cl | inactive
CO/C=C(/C(=O)OC)c1ccccc1Oc1cc(Oc2ccccc2C#N)ncn1 | inactive
O=C(O)COc1nc(Cl)c(Cl)cc1Cl | inactive

Compound | outcome
O=[N+]([O-])/N=C1\NCCN1Cc1ccc(Cl)nc1 | inactive
O=C(O)c1cc(Oc2ccc(C(F)(F)F)cc2Cl)ccc1[N+](=O)[O-] | inactive
Nc1ccc(N=Nc2ccccc2)cc1 | inactive
C1CCC(NC2CCCCC2)CC1 | inactive
CN(C)NC(=O)CCC(=O)O | inactive
O=C(O)CCCOc1ccc(Cl)cc1Cl | inactive
C=CCC1=C(C)C(OC(=O)C2C(C=C(C)C)C2(C)C)CC1=O (stereo not given) | inactive
Nc1ccc(Cl)cc1 | inactive
c1cc2ccc3cccc4ccc(c1)c2c34 | inactive
CC(C)(O)C(=O)Nc1ccc([N+](=O)[O-])c(C(F)(F)F)c1 | inactive
Nc1ccc(Sc2ccc(N)cc2)cc1 | inactive
O=[N+]([O-])c1c2ccccc2cc2ccccc12 | inactive
CCO/N=C(\CC)C1=C(O)CC(c2c(C)cc(C)cc2C)CC1=O (stereo not given) | inactive
Nc1ccc(Cl)cc1N | inactive
CCCCCC[C@H]1C(=O)O[C@H](C)[C@H](NC(=O)c2cccc(NC=O)c2O)C(=O)O[C@@H](C)[C@@H]1OC(=O)CC(C)C | inactive
O=S(=O)(c1ccc(Cl)cc1)c1ccc(Cl)cc1 | inactive
CCCCC(CC)COC(=O)c1ccccc1C(=O)OCC(CC)CCCC (stereo not given) | inactive
O=C(Nc1ccccc1-c1ccc(Cl)cc1)c1cccnc1Cl | inactive
O=[N+]([O-])c1cc([N+](=O)[O-])c2ccccc2c1 | inactive
CCCCOC(=O)c1ccccc1C(=O)OCc1ccccc1 | inactive

— PubChem BioAssay (NCATS)
